# Assay outcomes from PubChem.
# Hsp70 activator = switches on Hsp70 transcription | HeLa Hsp70 promoter luciferase reporter, luminescence; scaled: vehicle 0, proteasome-inhibitor control 100% | activation, % at 10 µM | 200,000 tested, 0.04% active | AID 1203;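 active means activation above the mean across all tested compounds plus 3 SD, cutoff set per campaign, cut at about 5.5% in these data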
# NALP1 yeast inh = blocks the NALP1 inflammasome reconstituted in yeast. S. cerevisiae NALP1/ASC/caspase-1 growth, X-gal OD620, 72 h. AID 2071. 280,000 tested, 0.61% active. inhibition, % at 10 µM; in the data active means inhibition mostly above about 24%, no sharp cut-off; inactive means mostly below about 32%
# HSF1 inhib = HSF1 inhibition | activity change, negative = inhibition, % at 7.5 µM (by protocol) | AID 2098 | NIH3T3-HGL HSE-luciferase, MG132-induced, luminescence 8 h; active compounds read low | 300,000 tested, 0.77% active;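 active means more than half of replicate wells show activity change below -50%, luminescence cut by over half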;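 further: luciferase reports HSF-1 transcriptional activity via heat shock element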
# HSF-1 act = increases HSF-1 driven luciferase reporter signal. NIH3T3-HGL HSF-1 luciferase reporter, MG132, 8 h; 100% = twice DMSO control signal. 300,000 tested, 1.7% active. AID 504408. activation, % at 9 µM;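 active means mean replicate activation of at least 50% with a set share of replicates each reaching 50%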
# HSP90 refold inh = HSP90 refolding inhibition in rabbit reticulocyte lysate; luciferase refolding luminescence, 3 h; inhibition, % at 5.6 µM; 290,000 tested, 0.91% active; AID 1789;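 active means inhibition above the screen-wide mean plus 3 SD, computed separately per campaign, cut at about 16% in these data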;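 further: inhibitors lower the luminescence because luciferase stays unfolded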
# pCIP destab = lowers stability of the mouse p/CIP coactivator protein. Q05BA5. decrease of EGFP signal, % at 10 µM. 290,000 tested, 0.01% active. F442A p/CIP-EGFP cells, EGFP fluorescence, 16 h;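 active means EGFP signal decrease of at least 30% at 10 µM or well 3 SD below plate mean, unless failing retest; inactive means the rest, including hits failing retest or dose response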
# Numbers stand for hits; . = inactive; / = no result given. Most compounds without a hit are left out; they make up all but 3.8% or so of the library.
SMILES,Hsp70 activator,NALP1 yeast inh,HSF1 inhib,HSF-1 act,HSP90 refold inh,pCIP destab
Fc1ccc(C2c3[nH]c4ccccc4c3CCN2Cc2ccoc2)cc1 (stereo not drawn),.,.,.,.,.,.
Cc1cnc(NC(=O)c2sc3ccccc3c2Cl)s1,.,.,.,.,.,.
Cc1ccc(N2CC(C(=O)N3CCN(Cc4ccc5c(c4)OCO5)CC3)CC2=O)cc1 (stereo not drawn),/,.,.,.,.,.
COC(=O)C1CCN(Cc2cn(Cc3ccccc3)nc2-c2cc3ccccc3o2)CC1,.,32,.,.,.,.
N#C/C(=C/c1ccc(F)cc1)c1nc(CCN2C(=O)c3ccccc3C2=O)cs1,.,.,.,.,.,.
COC(=O)c1cc(CNC(=O)C(C)NS(=O)(=O)c2ccc(C)c(C)c2)ccc1OC (stereo not drawn),/,.,.,.,.,.
CCc1nnc(NC(=O)CSc2nnc(-c3ccccc3O)n2CC)s1,.,.,.,.,.,.
O=C(CSC1=NNC(c2ccccn2)S1)Nc1cccc(Cl)c1 (stereo not drawn),/,/,.,.,.,.
O=C(Cc1ccccc1)NC(NC(=O)Cc1ccccc1)c1cccc([N+](=O)[O-])c1,.,.,.,.,.,.
CC(=O)N1c2ccc(S(=O)(=O)N(C)CC(=O)NCc3ccc(C)cc3)cc2CC1C (stereo not drawn),/,.,.,.,.,.
O=C(O)C1CSC(c2ccc3c(c2)OCO3)N1 (stereo not drawn),/,/,-56,.,.,.
Cc1cccc2c1c(N=NC(N)=S)c(O)n2C1OC(CO)C(O)C(O)C1O (stereo not drawn),/,.,.,.,.,.
Clc1ccc(-n2nnnc2Sc2ncnc3sccc23)cc1,.,/,.,128.9,.,/
C=CCN1c2ccccc2[C@]23C[C@@H](C(=O)OC)N(C(=O)c4ccc(Br)cc4)C2=NC(C(=O)OC)=C(C(=O)OC)[C@H]13,/,/,-69.3,.,/,.
CN(C)c1cccc(/C=C(\C#N)c2ccccc2)c1,/,.,.,63.4,.,.
C=CCN(C(=O)CNS(=O)(=O)c1ccccc1)C(C(=O)NCCOC)c1cccnc1 (stereo not drawn),/,.,.,.,.,.
CCOC(=O)C1CCCN(CC(=O)Nc2c(C(=O)OC)[nH]c3ccccc23)C1 (stereo not drawn),.,.,.,60,.,.
O=C(CN1C(=O)/C(=C\c2cccc(Cl)c2)Sc2ccccc21)NCCCN1CCOCC1,/,.,.,90.4,.,.
COC(=O)C1=C(C(=O)OC)[C@@H]2N(C)c3ccccc3[C@@]23C[C@@H](C(=O)OC)N(C(=O)CC(C)C)C3=N1,/,/,-74.9,.,/,.
Cc1ccc(S(=O)(=O)/N=c2\ccc(Cl)cn2C(F)F)cc1,.,38,.,.,.,.
COc1cc(-c2nc(-c3ccc4c(c3)-c3ccccc3S4(=O)=O)c(-c3ccccc3)[nH]2)cc(OC)c1O,.,.,.,65,.,.
CCCCC(=O)Nc1cccc(NC(=O)c2ccc(Br)cc2)c1,.,.,.,.,.,.
N#C/C(=C\c1ccc(OCc2ccc(Cl)cc2)cc1)C(=O)Nc1cccc(C(=O)O)c1,/,.,.,120,.,.
Cc1cccc(NC(=S)N2CCC(NC(=O)c3cccc(F)c3)CC2)c1,/,.,.,.,.,.
CCN(CC(=O)Nc1c(F)cccc1F)C(=O)Cc1n[nH]c(=O)c2ccccc12,/,/,-72,.,/,/
SMILES,Hsp70 activator,NALP1 yeast inh,HSF1 inhib,HSF-1 act,HSP90 refold inh,pCIP destab
O=C(Cc1ccccc1F)OCC(=O)N1CCN(C(=O)c2ccco2)CC1,.,.,.,.,.,.
COc1ccc(C(=O)COC(=O)C2CCN(S(=O)(=O)c3cccc4cccnc34)CC2)cc1,.,.,.,.,.,.
C(=N\Nc1nc2ccccc2[nH]1)/c1ccncc1,.,.,.,.,.,.
Cc1ccccc1CN1CCN(c2nc3ccccc3s2)CC1,/,.,.,81,.,.
O=C(O)c1cccc(NC(=O)c2ccc(COc3ccc(Cl)cc3)cc2)c1,/,.,.,.,.,.
COCCCNC(=O)c1ccc2nc(Cc3ccc(OC)cc3)oc2c1,/,25,.,.,.,.
CC1CN(C(=O)c2ccc(COc3ccc4ccccc4c3)o2)CC(C)O1 (stereo not drawn),.,.,.,.,.,.
CC(=O)Nc1nc(C)c(-c2csc(Nc3cccc(C(C)=O)c3)n2)s1,/,.,.,.,.,.
CC(C)(C)C1CCC(=NNC(=O)c2ccco2)CC1 (stereo not drawn),/,.,.,.,.,.
Cc1cc(C(=O)CSc2nnc(-c3ccccc3)o2)c(C)n1CC1COc2ccccc2O1 (stereo not drawn),.,.,.,.,16.5,.
CC1(C)NC(=O)N(CCCOc2ccccc2Br)C1=O,.,.,.,52,.,.
COC(=O)c1ccc(C)c(NC(=O)Cc2ccc([N+](=O)[O-])cc2)c1,.,.,.,.,.,.
CCN(C(=O)COC(=O)C1CCN(S(=O)(=O)c2ccc3c(c2)OCCO3)CC1)C1CCS(=O)(=O)C1 (stereo not drawn),/,/,.,.,/,/
O=C1CC(c2ccccc2)CC(O)=C1C=Nc1ccccc1Cl (stereo not drawn),.,.,.,.,.,.
Cc1[nH]c2ccccc2c1C(=O)CSc1ccc(Cl)cc1,.,.,.,53.7,.,.
O=c1cc(CNc2cc(Cl)ccc2Cl)nc2sccn12,.,.,.,.,.,.
Cc1ccc(CCNC(=O)c2cc(C)nn2-c2ccccc2)cc1,/,/,.,.,.,.
NS(=O)(=O)c1ccc(CCNC(=O)CCNC(=O)c2ccco2)cc1,/,.,.,.,.,.
CN(C)c1ccc(/C=C(\C#N)C(=O)c2ccccc2)cc1,/,36.6,.,.,.,.
CN(C)S(=O)(=O)c1cccc(NC(=O)CSc2cccc3cccnc23)c1,/,.,.,.,.,.
O=C(Nc1nc(-c2cccs2)cs1)c1cccc(S(=O)(=O)N2CCCCCC2)c1,.,.,-61,.,.,.
Cc1nn(-c2ccccc2)c2[nH]c(=O)cc(C(F)(F)F)c12,/,38,.,.,.,.
O=C(O)c1cccnc1SC1CC(=O)N(CCc2ccccc2)C1=O (stereo not drawn),.,40,.,.,.,.
O=C(CN(C(=O)CNS(=O)(=O)c1ccc(F)cc1)c1ccccc1F)NCc1ccco1,/,.,.,.,.,.
O=[N+]([O-])/C=C/c1c(OCc2ccccc2)ccc2ccccc12,.,.,.,.,.,.
Cc1cc(NC(=O)CSc2nc3c(sc4ccccc43)c(=O)n2CCCN2CCOCC2)n[nH]1,.,.,.,64.1,.,.
COc1ccc(CCNC(=O)C2CCCN(Cc3nc(-c4ccccc4C)oc3C)C2)cc1OC (stereo not drawn),.,.,.,72.1,.,.
O=C1C=C(O)C(n2cncn2)C(c2ccc3c(c2)OCO3)C1 (stereo not drawn),.,.,.,.,.,.
